Source: PubChem (National Center for Advancing Translational Sciences (NCATS))
This is a sample that favours compounds with a hit; in the whole collection about 21% have one here.
CHX counter: affects cycloheximide protein synthesis inhibition readout, counter-screen. cell reporter, cycloheximide protein synthesis inhibition counterscreen. 300,000 compounds, 12% hits. max response, %; in the data active means max response mostly above about 13%, no sharp cut-off; inactive means mostly below about 14%; further: read at 38.3 µM for the half of the compounds with a filed dose
Pf growth 48h: inhibits P. falciparum growth in the first generation, 48 h; P. falciparum luciferase growth in erythrocytes, 48 h; Potency, µM (doses to about 28.7 µM), actives largely listed as inhibitors; 310,000 compounds, 5.9% hits; AID 504832
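Luciferase-expressing P. falciparum in infected erythrocytes (2% hematocrit, 0.1% parasitemia final) in RPMI 1640/0.5% Albumax were exposed to compound for 48 hours at 37 C, 5% CO2; growth read as luminescence.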
Shiga inhibitor: inhibitors of Shiga toxin in Vero cells; Vero cells, Shiga toxin protein synthesis inhibition reporter; inhibition, % at 38.7 µM; 290,000 compounds, 9.2% hits; in the data active means inhibition mostly above about 28%, no sharp cut-off; inactive means mostly below about 43%
Pf growth 96h: inhibits malaria parasite growth, 96 h; Potency, µM (highest dose often 28.7 µM), hits mostly inhibitors; P. falciparum luciferase reporter growth, 96 h; 320,000 compounds, 6.9% hits; AID 504834
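Compounds incubated with erythrocytes infected by luciferase-expressing P. falciparum (2% hematocrit, 0.05% parasitemia final) for 96 hours, 37 C in 5% CO2. Growth inhibition scored as decreased luciferase luminescence.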
Each line names hits and unclear results; the compound was inactive in the other large screens. Unless noted, the call rests on the fitted dose curve; in most records, active means well fitted inhibition curve with a large enough effect; inconclusive means small, poorly fitted or top-dose-only effect, or another doubt; inactive means no such curve, though single readings can be large or run the other way.

Cc1ccc2nc(NC(=O)CCn3cccc3)sc2c1	CHX counter 22.5, Shiga inhibitor 53.0, Pf growth 96h inconclusive
COc1ccc(S(=O)(=O)Nc2nc3c(s2)CCCC3)cc1	Pf growth 48h inconclusive, Pf growth 96h inconclusive
Cc1ccc(-c2cc(C(=O)NCCCn3ccnc3)no2)cc1	CHX counter 26, Shiga inhibitor 50
CC(=O)NC1=NC(=O)/C(=C/c2cc(C)n(-c3ccc(NC(C)=O)cc3)c2C)S1	CHX counter 33.0
O=C(O)c1ccc(N=NNc2cccc([N+](=O)[O-])c2)cc1	CHX counter 41.8, Shiga inhibitor 108.4, Pf growth 96h inconclusive
CC(C)NC(=S)N(CCc1ccncc1)C(C)C	Pf growth 96h 1.3µM
S=C(NCc1ccco1)Nc1ccc(Cl)c(Cl)c1	CHX counter 31.1
CC(=O)N1c2ccc(S(=O)(=O)NCCC(=O)NCCc3cccc(C)c3)cc2CC1C (stereo not drawn)	none
O=C(CSc1nc2nc3c(cc2c(=O)n1-c1ccccc1)CCCC3)Nc1ccccc1	Pf growth 48h inconclusive, Pf growth 96h 12µM
CCNC(=S)NNC(=O)c1cccc(Br)c1	none
O=C(Cc1csc(NC(=O)c2ccc(F)cc2)n1)NO	Pf growth 48h inconclusive, Pf growth 96h 8.3µM
CCN(C(=O)c1cc2c(=O)[nH]c3ccc(C)cc3c2s1)c1ccc(OC)cc1	Pf growth 48h inconclusive, Pf growth 96h 5.2µM
N#Cc1ccccc1Sc1ccccc1N	none
C=CCN1N=C(/C=C/c2ccc(C)cc2)CCC1=O	CHX counter 34.8, Shiga inhibitor 92.0
COc1ccc(S(=O)(=O)NCC(c2cccnc2)N2CCN(Cc3ccccc3)CC2)cc1C (stereo not drawn)	Pf growth 48h inconclusive, Pf growth 96h inconclusive
O=c1[nH]c(O)c(N=Nc2ccc3c(c2)OCCO3)c(=O)[nH]1	CHX counter 31.8, Shiga inhibitor 88.1
COc1ccc(C)cc1S(=O)(=O)N1CCC(C(=O)N2CCN(C)CC2)CC1	Pf growth 96h inconclusive
O=C(COc1ccccc1)NCC(=O)N1CCCCCC1	none (no result: CHX counter, Shiga inhibitor)
O=c1[nH]c(Cc2ccccc2Cl)nc2ccccc12	Pf growth 96h 9.3µM
CO/C(N)=C(\C#N)N=Cc1ccccc1Cl	CHX counter 21
CCc1ccc(OC)c(-c2csc(N)n2)c1	Pf growth 96h 12µM
Cc1cc(/C(N)=N/OC(=O)Nc2ccccc2)no1	CHX counter 24, Shiga inhibitor 42
CC(=O)c1cccc(NC(=O)COC(=O)c2n[nH]c3ccccc23)c1	CHX counter 19, Shiga inhibitor 102
CNC(=O)c1csc(-c2ccc(C)cc2)n1	CHX counter 23.8, Shiga inhibitor 45.2
CCCn1nnnc1NCc1ccccc1C	none
CCCN1CCC(N2CCN(c3ccc([N+](=O)[O-])cc3)CC2)CC1	Pf growth 48h inconclusive, Pf growth 96h 5.9µM
CC(=O)c1ccc(N2CCN(C(=S)Nc3ccccc3F)CC2)cc1	Pf growth 48h inconclusive, Pf growth 96h inconclusive
O=C1C=C(c2ccc3ccccc3c2)C[C@@H](c2ccc(F)cc2)C1	Pf growth 96h inconclusive (no result: CHX counter, Shiga inhibitor)
CCn1ncc(CN2CCCC(C(=O)Nc3cccc(-c4cc5ccccc5[nH]4)c3)C2)c1C (stereo not drawn)	Pf growth 48h 4.1µM
O=[N+]([O-])c1ccc(NC(=S)N2CCN(c3ccc(F)cc3)CC2)cc1	none
COc1ccc(CC(=O)Nc2ncc([N+](=O)[O-])s2)cc1OC	none
CC(=O)Nc1nnc(SCC(=O)NCC2CCCO2)s1 (stereo not drawn)	none
COc1cccc(N2CCN(CC(=O)c3c[nH]c4ccc(OC)cc34)CC2C)c1 (stereo not drawn)	Pf growth 48h 11.7µM, Pf growth 96h inconclusive
CCc1ccccc1N(CC(=O)NC(C)(C)CC)C(=O)CCC(=O)Nc1nccs1	Pf growth 48h inconclusive, Pf growth 96h inconclusive
CN(Cc1cnccn1)C(=O)CC1C(=O)NCCN1Cc1c(F)cccc1Cl (stereo not drawn)	none
CCOc1ccc(/C=N/NC(=O)c2ccccc2Cl)cc1CN1CC2CC(C1)c1cccc(=O)n1C2 (stereo not drawn)	Pf growth 48h 8.3µM (no result: CHX counter, Shiga inhibitor)
CSC1=NCCN1C(=O)c1ccc(Br)o1	CHX counter 38.6, Shiga inhibitor 91.9, Pf growth 96h inconclusive (no result: Pf growth 48h)
CS(=O)(=O)Nc1ccc(C2=NN(S(C)(=O)=O)C(c3ccc4nccnc4c3)C2)cc1 (stereo not drawn)	CHX counter 15
CC(C)N=C(N)N=C(N)Nc1ccc(Cl)cc1	Pf growth 48h 1.2µM, Pf growth 96h 0.33µM (no result: CHX counter, Shiga inhibitor)
Cc1ccc(C(C)(C)C)cc1S(=O)(=O)Nc1cccc(C(=O)N2CCN(c3ccccn3)CC2)c1	Pf growth 96h inconclusive (no result: CHX counter, Shiga inhibitor)
